The record followed here is PubChem BioAssay.

Calls of active or inactive are those of the source. Unless noted, the rule behind the calls is not given here.

Assay [1] deals with Wnt5a (protein binding on small-molecule microarray). The assay can be described thus: Wnt5a binders on small-molecule microarray, primary screen, biophysical, 635/667 nm fluorescence (AID 1142).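 Note: fluorescence read at 667 nm with signal to noise per printed feature.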 The note with it: 635 nm fluorescence, higher = more signal.
Assay [2] in a line: cell viability in Huh7 cells, primary screen, cytotoxicity control for HCV replication inhibitor project, CellTiter-Glo luminescence, basal, 48 h (AID 1143).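 Note: Huh7 hepatoma cells carrying a hepatitis C replication reporter with no stimulus; test concentration not given here.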 The conditions noted are these: Huh7 HCV replicon, higher = more signal, called active from +8 up or from −8 down. A general note: Cellular ATP, detected with luciferase, serves as a proxy for viable cell number.
Assay [3] is described as follows: P. aeruginosa biofilm formation inhibitors, primary screen, PAO1 strain, BacTiter-Glo luminescence, LB-PBS (AID 1144). The conditions noted are these: 12 h, higher = more signal.
A short description of assay [4]: CREB reporter modulators without forskolin, primary screen, cell-based, PC12, CRE-LacZ reporter, unstimulated (AID 1145). The note with it: no forskolin, luminescence, 4.5 h, higher = more signal, called active from +8 up or from −8 down.
A short description of assay [5]: CREB reporter modulators under forskolin, primary screen, cell-based, PC12, CRE-LacZ reporter, forskolin-stimulated (AID 1146).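 Note: PC12 cells with 6xCRE LacZ reporter stimulated by forskolin 10 µM; beta-galactosidase reporter signal reflecting CREB driven transcription.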 The note with it: luminescence, 4.5 h, higher = more signal, called active from +8 up or from −8 down.
The target in assay [6] is Streptavidin (Streptomyces avidinii) (UniProt P22629). The assay can be described thus: streptavidin binders on small-molecule microarray, primary screen, artefact control for SMM compound annotation, biophysical, 635/667 nm fluorescence (AID 1147).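 Note: signal reflects streptavidin binding to arrayed compounds as a control protein.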 The note with it: streptavidin binding, higher = more signal.
Sequence of Streptavidin (Streptomyces avidinii) (P22629 whole entry, looked up): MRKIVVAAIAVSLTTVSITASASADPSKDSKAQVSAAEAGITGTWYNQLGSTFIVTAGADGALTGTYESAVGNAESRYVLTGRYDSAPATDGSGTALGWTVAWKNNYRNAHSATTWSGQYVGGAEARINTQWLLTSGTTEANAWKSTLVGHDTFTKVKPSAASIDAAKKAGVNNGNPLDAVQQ
Assay [7] is described as follows: small-molecule binders of probe aInhba, primary screen, biochemical, small-molecule microarray, 635/667 nm fluorescence (AID 1148).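 Note: score merges 667nm spot fluorescence with signal-to-noise for antibody binding to printed compounds.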 The note with it: higher = more signal.
The target of assay [8] is Torsin-1A (Homo sapiens) (UniProt O14656). As to the kind of experiment: torsin A binders from cell lysate, primary screen, small-molecule microarray, wild-type, 635/667 nm (AID 1149). The conditions noted are these: COS7 hTOR1A-WT lysate, 635 nm fluorescence, higher = more signal.
Sequence of Torsin-1A (Homo sapiens) (O14656 whole entry, looked up): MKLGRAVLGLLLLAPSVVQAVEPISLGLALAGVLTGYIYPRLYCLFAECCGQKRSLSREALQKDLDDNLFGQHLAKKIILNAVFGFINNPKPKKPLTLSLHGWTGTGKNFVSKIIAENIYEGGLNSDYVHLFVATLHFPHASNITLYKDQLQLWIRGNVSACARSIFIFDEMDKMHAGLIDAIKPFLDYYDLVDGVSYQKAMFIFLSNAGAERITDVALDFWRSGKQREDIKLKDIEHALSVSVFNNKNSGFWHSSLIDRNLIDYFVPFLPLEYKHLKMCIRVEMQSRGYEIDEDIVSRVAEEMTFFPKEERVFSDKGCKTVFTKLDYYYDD
Assay [9] shares this target. The assay can be described thus: small-molecule binders of mutant TOR1A in lysate, primary screen, cell lysate, small-molecule microarray, COS7 lysate, 635/667 nm fluorescence (AID 1150).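 Note: score pools 667 nm emission and signal to noise measuring lysate protein binding.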 The conditions noted are these: COS7 hTOR1A mutant lysate, 635 nm fluorescence, higher = more signal.
The test system of assay [10] is Sonic hedgehog protein (Shh). The assay can be described thus: small-molecule binders of Shh protein, primary screen, biochemical, small-molecule microarray, 635/667 nm fluorescence (AID 1151).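 Note: Shh protein binding to compounds spotted on small-molecule microarray slides; score combines spot fluorescence intensity with signal-to-noise across triplicate slides.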 The conditions noted are these: small-molecule microarray binding, 635 nm fluorescence; higher = more signal.
The nature of assay [11]: E. coli DRC41 culture turbidity changes, primary screen, E. coli filamentation inducer project, strain DRC41, OD650, 48 h (AID 1152).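 Note: E. coli MC1000 strain DRC41 lacking acrAB efflux pump and sulA.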 The note with it: E. coli DRC41 (acrAB sulA), higher = more signal, called active from +8 up or from −8 down.
A short description of assay [12]: small-molecule binders of probe aLefty1, primary screen, biochemical, small-molecule microarray, 635/667 nm fluorescence (AID 1153).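 Note: score merges spot fluorescence with signal-to-noise ratio from the scanned slide images.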 The note with it: higher = more signal.
Assay [13] can be described thus: PSAC antagonists in infected red cells, primary screen, cell-based, P. falciparum Indochina, OD700, 1 h (AID 1154). The conditions noted are these: P. falciparum Indochina infected RBC osmotic lysis, higher = more signal, called active from +8 up or from −8 down.
A short description of assay [14]: PSAC antagonists in infected red cells, primary screen, cell-based, P. falciparum Indochina, OD700, 2 h (AID 1155).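 Note: lysis reports solute entry through the parasite surface anion channel PSAC; channel blockers reduce lysis of infected cells.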 The note with it: P. falciparum Indochina infected erythrocytes, osmotic lysis OD700; higher = more signal, called active from +8 up or from −8 down.
Assay [15] can be described thus: osmotic lysis modulators in infected erythrocytes, primary screen, PSAC antagonist project, cell-based, P. falciparum Indochina, OD700, 3 h (AID 1156). The conditions noted are these: higher = more signal, called active from +8 up or from −8 down.
Assay [16] in a line: PSAC antagonists in infected red cells, primary screen, cell-based, P. falciparum Indochina, OD700, 18 h (AID 1157). The note with it: P. falciparum Indochina infected erythrocytes, osmotic lysis OD700, 18 h; higher = more signal, called active from +8 up or from −8 down.
Assay [17] in a line: modulators of S6 phosphorylation in cells, primary screen, cell-based, A549, cytoblot, luminescence, serum-stimulated (AID 1158).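 Note: serum-stimulated A549 lung adenocarcinoma cells; signal is phosphorylated S6 detected by cytoblot immunostaining with HRP secondary.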 The conditions noted are these: A549 phospho-S6 cytoblot, 5 h, higher = more signal.
Assay [18] deals with NADPH oxidase 2 (Homo sapiens) (UniProt P04839). As to the kind of experiment: NOX2-dependent H2O2 signal modulators, primary screen, NOX inhibitor project, cell-based, HEK293-NOX2, PMA-stimulated, Amplex Red fluorescence (AID 1159). Note: test concentration not given here. The note with it: 45 min, higher = more signal, called active from +8 up or from −8 down.
Sequence of NADPH oxidase 2 (Homo sapiens) (P04839 whole entry, looked up): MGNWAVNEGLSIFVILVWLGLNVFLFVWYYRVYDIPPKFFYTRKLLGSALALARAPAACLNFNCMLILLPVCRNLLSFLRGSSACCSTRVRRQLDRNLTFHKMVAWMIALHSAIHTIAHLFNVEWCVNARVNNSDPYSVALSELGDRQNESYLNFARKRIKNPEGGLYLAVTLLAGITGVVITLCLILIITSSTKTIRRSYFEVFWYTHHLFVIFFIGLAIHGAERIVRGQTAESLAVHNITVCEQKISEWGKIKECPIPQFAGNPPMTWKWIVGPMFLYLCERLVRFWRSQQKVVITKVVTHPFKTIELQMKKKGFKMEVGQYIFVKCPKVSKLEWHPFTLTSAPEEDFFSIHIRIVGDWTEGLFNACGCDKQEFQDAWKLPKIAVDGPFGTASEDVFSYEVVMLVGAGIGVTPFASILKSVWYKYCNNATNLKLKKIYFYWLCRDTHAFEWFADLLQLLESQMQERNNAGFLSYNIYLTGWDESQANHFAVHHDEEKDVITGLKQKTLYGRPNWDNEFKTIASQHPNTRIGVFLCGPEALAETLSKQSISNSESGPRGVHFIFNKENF
Assay [19] deals with NADPH oxidase 4 (Homo sapiens) (UniProt Q9NPH5). As to the kind of experiment: NOX4-dependent H2O2 signal modulators, primary screen, NOX inhibitor project, cell-based, HEK293-NOX4, tetracycline-induced, Amplex Red fluorescence (AID 1160). The conditions noted are these: 45 min, higher = more signal, called active from +8 up or from −8 down.
Sequence of NADPH oxidase 4 (Homo sapiens) (Q9NPH5 whole entry, looked up): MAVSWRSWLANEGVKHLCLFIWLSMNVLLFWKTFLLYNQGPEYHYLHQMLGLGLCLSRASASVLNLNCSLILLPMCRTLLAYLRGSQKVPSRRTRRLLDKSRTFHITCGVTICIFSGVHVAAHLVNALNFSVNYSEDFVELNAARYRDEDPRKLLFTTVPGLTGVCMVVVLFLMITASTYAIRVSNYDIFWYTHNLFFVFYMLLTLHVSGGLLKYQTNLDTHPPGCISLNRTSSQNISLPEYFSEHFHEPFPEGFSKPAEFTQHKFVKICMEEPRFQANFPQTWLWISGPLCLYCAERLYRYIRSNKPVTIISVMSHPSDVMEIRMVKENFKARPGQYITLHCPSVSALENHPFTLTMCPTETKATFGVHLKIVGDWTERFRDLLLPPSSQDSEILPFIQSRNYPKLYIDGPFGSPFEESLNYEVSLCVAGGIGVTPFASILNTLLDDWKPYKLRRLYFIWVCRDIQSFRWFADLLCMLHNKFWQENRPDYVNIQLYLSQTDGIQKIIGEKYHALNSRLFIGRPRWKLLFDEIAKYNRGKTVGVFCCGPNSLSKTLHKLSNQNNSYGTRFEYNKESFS
Assay [20] deals with NADPH oxidase 5 (Homo sapiens) (UniProt Q96PH1). As to the kind of experiment: NOX5-dependent H2O2 signal modulators, primary screen, NOX inhibitor project, cell-based, HEK293-NOX5, Amplex Red fluorescence (AID 1161). The note with it: HEK293-NOX5, ionomycin, 45 min, higher = more signal.
Sequence of NADPH oxidase 5 (Homo sapiens) (Q96PH1 whole entry, looked up): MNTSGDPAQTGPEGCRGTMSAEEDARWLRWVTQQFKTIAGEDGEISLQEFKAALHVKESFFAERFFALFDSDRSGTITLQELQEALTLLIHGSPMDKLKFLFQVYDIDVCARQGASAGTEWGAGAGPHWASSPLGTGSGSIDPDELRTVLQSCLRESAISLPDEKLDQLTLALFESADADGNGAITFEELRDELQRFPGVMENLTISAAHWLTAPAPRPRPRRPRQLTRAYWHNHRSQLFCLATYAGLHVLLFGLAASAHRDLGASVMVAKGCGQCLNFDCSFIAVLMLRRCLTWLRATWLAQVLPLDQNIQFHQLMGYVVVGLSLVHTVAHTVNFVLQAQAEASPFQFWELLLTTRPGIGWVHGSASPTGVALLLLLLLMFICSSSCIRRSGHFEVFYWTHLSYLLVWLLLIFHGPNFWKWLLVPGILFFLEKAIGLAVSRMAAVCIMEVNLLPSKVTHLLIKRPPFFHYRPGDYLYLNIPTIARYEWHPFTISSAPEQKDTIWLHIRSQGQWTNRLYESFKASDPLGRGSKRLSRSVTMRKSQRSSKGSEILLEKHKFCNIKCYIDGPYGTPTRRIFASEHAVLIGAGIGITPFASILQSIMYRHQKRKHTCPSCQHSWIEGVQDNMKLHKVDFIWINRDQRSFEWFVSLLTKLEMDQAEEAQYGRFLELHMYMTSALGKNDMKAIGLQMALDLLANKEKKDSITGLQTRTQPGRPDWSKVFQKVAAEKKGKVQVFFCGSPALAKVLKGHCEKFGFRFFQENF

Turning to `O=C(NCCN1CCOCC1)[C@@H]1c2ccccc2C(=O)N(Cc2ccc(OC(F)(F)F)cc2)[C@H]1c1ccc(CO)cc1`, the composite z-score was 0.0235 in [1]; -0.119 in assay [6]; -0.0762 in assay [7]; -0.282 with Torsin-1A (Homo sapiens) [8]; 0.459 in the assay with Torsin-1A (Homo sapiens) [9]; -0.0784 in [10]. In [12], this compound yielded a composite z-score of -0.222. The z-score in assay [2] was -0.281 (inactive); in assay [3], -0.0358 (inactive); in assay [4], 0.558 (inactive); in assay [5], 0.338 (inactive); in [11], -0.288 (inactive); in assay [13], 1.09 (inactive). The z-score in [14] is 0.655 (inactive); in [15] it was 1.74 (inactive); in assay [16], -0.161 (inactive); in [17], -0.219; in assay [18], 0.134 (inactive); in [19] it was 0.891 (inactive). The compound also had a z-score in assay [20] of 2.07.

As for `CCCCC(O)C1C=CC2C(=O)N(c3ccccc3)C(=O)C2N1Nc1ccccc1` (stereo not given), the composite z-score in [1] is -0.152; in assay [6], 0.682; in assay [7] it was 0.0278; in the assay with Torsin-1A (Homo sapiens) [8] it was -0.0483; with Torsin-1A (Homo sapiens) [9], 0.0691; in [10], -1.35. In assay [12], this compound showed a composite z-score of 0.139. Besides, the z-score in [2] is 0.564 (inactive); in [3], -0.279 (inactive); in assay [4], 0.257 (inactive); in [5] it was 0.875 (inactive); in assay [11], -0.274 (inactive); in [13], 4.52 (inactive). Besides, the z-score in assay [14] is 0.786 (inactive); in assay [15] it was -0.196 (inactive); in assay [16] it was 1.17 (inactive); in assay [17] it was -0.439; in assay [18] it was -1.17 (inactive); in assay [19] it was -2.93 (inactive). In addition, the z-score in [20] is -2.06.

Regarding `Cc1ccc(C(C)CC(O)C2C=CC3C(=O)N(C)C(=O)C3N2Nc2ccccc2)o1` (stereo not given), the composite z-score in [1] was 0.342; in assay [6], 0.0989; in assay [7], 0.0588; with Torsin-1A (Homo sapiens) [8], 0.371; in the assay with Torsin-1A (Homo sapiens) [9], -0.139; in [10] it was 1.08. In assay [12], this compound returned a composite z-score of 0.356. Besides, the z-score in assay [2] was -0.206 (inactive); in assay [3], -0.368 (inactive); in [4], 0.25 (inactive); in assay [5], 0.471 (inactive); in [11] it was -2.23 (inactive); in assay [13], 2.46 (inactive). Also, the z-score in [14] was 0.962 (inactive); in [15], 0.684 (inactive); in assay [16] it was 1.17 (inactive); in [17] it was -1.4; in assay [18], -1.73 (inactive); in assay [19] it was -4.75 (inactive). This compound came in with a z-score in assay [20] of -3.53.

As to `CCCC#C[Si](O[C@H](CC)c1cn(Cc2ccccc2)nn1)(C(C)C)C(C)C`, the composite z-score in assay [1] came to 0.24; in [6], 1.72; in assay [7], 0.0541; with Torsin-1A (Homo sapiens) [8], 0.732; with Torsin-1A (Homo sapiens) [9], 0.563; in assay [10], 1.27. Besides, the composite z-score in [12] is 0.687. The z-score in assay [2] is -1.01 (inactive); in assay [3], 0.171 (inactive); in assay [4], -0.374 (inactive); in assay [5], 0.04 (inactive); in [11], 0.991 (inactive); in assay [13], 0.708 (inactive). The z-score in [14] is 0.3 (inactive); in assay [15], -0.929 (inactive); in assay [16], 0.358 (inactive); in [17], 0.113; in assay [18], 0.442 (inactive); in assay [19] it was -0.11 (inactive). In [20], this compound came in with a z-score of 0.521.

Regarding `C=C1C(=O)C=C2CN(C(=O)c3ccccc3)[C@@](Cc3ccc(OC)cc3)(C(=O)OC)[C@@H]12`, the composite z-score was determined as 0.458 in [1]; 1.72 in [6]; 0.863 in assay [7]; 0.124 with Torsin-1A (Homo sapiens) [8]; 0.319 with Torsin-1A (Homo sapiens) [9]; 0.193 in [10]. Moreover, the composite z-score in [12] turned out to be 1.46. Further, the z-score in [2] is -3.68 (inactive); in assay [3] it was 0.249 (inactive); in assay [4], 0.387 (inactive); in assay [5], 0.2 (inactive); in assay [11], -1.79 (inactive); in [13], 2.02 (inactive). Further, the z-score in assay [14] was 0.368 (inactive); in assay [15], 0.218 (inactive); in [16], 1.23 (inactive); in assay [17], -0.0615; in assay [18] it was 0.427 (inactive); in assay [19], 1.1 (inactive). Moreover, in assay [20], the z-score was 2.68.
